Assay outcomes deposited in PubChem BioAssay by NMMLSC.
Only some compounds are listed: those with a hit (about 1.2% of all), similar ones and a draw of the others.
RGS4-Gao reg – modulators of RGS4 binding to Galphao, primary screen, biochemical, multiplexed bead flow cytometry; 220,000 compounds, 0.33% hits; actives lie on both sides; binding response (% of control), % at 10 µM; AID 1415, 2008; Guanine nucleotide-binding protein G(o) subunit alpha (Homo sapiens), P09471; in the data active = binding response below about 49% or above about 150%; inactive = in between;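 also: fluorescent Galphao activated with aluminum fluoride binding bead-coupled RGS4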
Target sequence (P09471 whole entry, looked up): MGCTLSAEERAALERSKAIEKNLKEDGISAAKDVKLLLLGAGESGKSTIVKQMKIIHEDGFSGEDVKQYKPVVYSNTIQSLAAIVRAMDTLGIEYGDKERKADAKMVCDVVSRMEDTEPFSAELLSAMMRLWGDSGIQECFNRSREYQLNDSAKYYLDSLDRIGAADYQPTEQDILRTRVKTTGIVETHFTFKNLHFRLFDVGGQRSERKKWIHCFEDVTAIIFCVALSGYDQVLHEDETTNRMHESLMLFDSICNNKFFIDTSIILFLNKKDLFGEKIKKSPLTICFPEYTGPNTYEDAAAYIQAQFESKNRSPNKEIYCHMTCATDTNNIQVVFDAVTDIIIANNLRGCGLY
RGS7-Gao – RGS7-Galphao binding modulators, primary screen, biochemical, multiplexed bead flow cytometry; actives lie on both sides; Guanine nucleotide-binding protein G(o) subunit alpha (Homo sapiens), P09471; binding response (% of control), % at 10 µM; 220,000 compounds, 0.35% hits; in the data active = binding response below about 49% or above about 150%; inconclusive = no clear call, values can overlap the other calls; inactive = in between;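 also: fluorescent Galphao held in activated GDP-AlF4 state binding bead-coupled RGS7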
RGS16-Gao – modulators of RGS16 binding to Galphao, primary screen, biochemical, human proteins, multiplexed bead flow cytometry; Regulator of G-protein signaling 16 (Homo sapiens) + Guanine nucleotide-binding protein …; bead-based flow cytometry RGS16-Galphao binding, fluorescence; actives lie on both sides; binding response (% of control), % at 10 µM; 220,000 compounds, 0.38% hits; AID 1441, 2008;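 also: Galphao activated by GDP with aluminum fluoride before binding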
Target sequence (O15492 whole entry, looked up): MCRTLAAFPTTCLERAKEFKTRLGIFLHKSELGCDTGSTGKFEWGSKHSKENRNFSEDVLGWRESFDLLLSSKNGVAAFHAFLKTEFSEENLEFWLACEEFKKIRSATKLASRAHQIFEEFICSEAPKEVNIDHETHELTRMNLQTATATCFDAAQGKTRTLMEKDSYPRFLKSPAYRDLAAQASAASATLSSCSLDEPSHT
Target sequence (P09471 whole entry, looked up): as the sequence (P09471 whole entry, looked up) above
Avidin bead fluor – green autofluorescence of compounds with avidin beads – biophysical, 488/530 nm, flow cytometry, artefact control, profiling panel | fluorescence (KMESF) at 10 µM | AID 1775, 2009 | compound fluorescence 488/530 nm; active compounds read high | 220,000 compounds, 0.38% hits; in the data active = fluorescence above about 47
GSH fluor – compound fluorescence on glutathione beads, profiling panel, artefact control, biophysical, 488/530 nm, flow cytometry; fluorescence (KMESF) at 10 µM; GSH beads flow cytometry, compound fluorescence 488/530 nm; active compounds read high; 190,000 compounds, 0.25% hits; in the data active = fluorescence above about 89;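 also: glutathione beads carrying GST-tagged Bcl family fusion proteins plus one bare bead set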
RGS8-Gao – RGS8-Galphao binding modulators, primary screen, biochemical, multiplexed bead flow cytometry. 220,000 compounds, 0.34% hits. response (percent of control binding), % at 10 µM. actives lie on both sides. Guanine nucleotide-binding protein G(o) subunit alpha (Homo sapiens), P09471; in the data active = response below about 60% or above about 140%; inactive = in between;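 also: Galphao activated as the GDP aluminium fluoride complex binding bead-coupled RGS8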
RGS4-Gao HTS – modulators of RGS–Galpha-o binding, primary screen, biochemical, multiplexed beads, flow cytometry, RGS4/7/8/16/19. shares compounds with RGS16-Gao. multiplexed bead flow cytometry. 1,600 compounds, 99% hits. AID 1504, 2009. RGS4–Galpha-o binding response, % at 10 µM;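 also: fluorescently labeled Galpha-o bound to GDP with aluminium fluoride binding biotinylated RGS beads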
Biotin-avidin – disruption of biotin probe capture by avidin, counter-screen for RGS protein interaction modulators, biochemical, flow cytometry, bead-based; shares compounds with RGS16-Gao; streptavidin beads, fluorescein-biotin binding; inhibition, % at 10 µM; 1,700 tested, under 10 active; AID 1783, 2009;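 active = inhibition above 50%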;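 also: median green fluorescence of gated singlet beads compared with DMSO control wells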
RGS8-Gao single – RGS8-Galphao binding modulators, confirmation, biochemical, multiplexed bead flow cytometry, single concentration; shares compounds with RGS16-Gao; bead-based flow cytometry RGS8-Galphao binding, fluorescence; actives lie on both sides; binding response (% of control), % at 10 µM; 1,700 compounds, 3% hits; AID 1836, 2009; in the data active = binding response below about 72% or above about 130%; inactive = in between;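 also: Galphao activated as GDP AlF4 complex before binding bead RGS8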
RGS7-Gao confirm – RGS7-Galphao binding modulators, confirmation, biochemical, multiplexed bead flow cytometry, single concentration; shares compounds with RGS16-Gao; bead-based flow cytometry RGS7-Galphao binding; actives lie on both sides; response (percent of control binding), % at 10 µM; 1,700 compounds, 7.8% hits; in the data active = response below about 75% or above about 130%; inactive = in between;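 also: fluorescent Galphao activated with GDP and aluminum fluoride binding bead-coupled RGS7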
RGS16-Gao single – modulators of RGS16-Galphao protein binding, confirmation, biochemical, single concentration, multiplexed bead flow cytometry. shares compounds with RGS16-Gao. bead-based flow cytometry; actives lie on both sides. response (% of control binding), % at 10 µM. 1,700 compounds, 4% hits; in the data active = response below about 74% or above about 130%; inactive = in between;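 also: Galphao activated as the GDP aluminium fluoride complex binding bead-coupled RGS16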
RGS4-Gao single – modulators of RGS4-Galphao protein binding, confirmation, biochemical, single concentration, multiplexed bead flow cytometry | 1,700 compounds, 4% hits | binding response (% of control), % at 10 µM | shares compounds with RGS16-Gao | actives lie on both sides; in the data active = binding response below about 74% or above about 130%; inactive = in between
RGS19-Gao conf – regulators of RGS19-Galphao binding, confirmation, biochemical, single point, multiplexed bead flow cytometry | shares compounds with RGS16-Gao | 1,700 compounds, 5% hits | bead-based flow cytometry RGS19-Galphao binding; actives lie on both sides | response (percent of control binding), % at 10 µM; in the data active = response below about 50% or above about 160%; inactive = in between
Numbers stand for hits; - = inactive; ? = inconclusive; . = no result shown; [ ] = remark or other dose. Unless noted, no rule for the calls is given here.

SMILES	RGS4-Gao reg	RGS7-Gao	RGS16-Gao	Avidin bead fluor	GSH fluor	RGS8-Gao	Biotin-avidin	RGS8-Gao single	RGS7-Gao confirm	RGS16-Gao single	RGS4-Gao single	RGS19-Gao conf	others
CCOc1ccc2[nH]c(=S)[nH]c2c1	-	-	-	-	-	-	.	.	.	.	.	.
CCCn1c(SCC(=O)Nc2cccc(Cl)c2Cl)n[nH]c1=O	-	-	-	-	-	-	.	.	.	.	.	.
O=C(Nc1ccc(Cl)c(Cl)c1)Nc1ccc(Br)cc1F	-	-	-	-	-	-	.	.	.	.	.	.
N#CC1CCN(c2ncccc2[N+](=O)[O-])CC1	282.4[activator]	?	-	-	.	-	-	-	-	-	-	-
Cc1nn(-c2ccccc2)c2nc(-c3cccs3)cc(C(=O)NN)c12	-	198[activator]	-	82	-	-	-	-	-	-	-	-	RGS4-Gao HTS=115
O=C(NCCN=C1NS(=O)(=O)c2ccccc21)c1ccc2nccnc2c1	-	-	-	-	-	-	.	.	.	.	.	.
CN(c1ccccc1)S(=O)(=O)c1cccc(NC(=O)CN2CCCc3ccccc32)c1	-	?	178[activator]	-	.	-	-	-	131[activator]	-	-	-	RGS4-Gao HTS=141
COc1c(Cl)cc(Cl)cc1/C=C/C(=O)c1ccc(NC(=O)c2cccs2)cc1	25.3	15.9	9.2	-	-	21.9	-	-	-	-	-	-
O=C(Nc1ccccn1)c1onc2c1CCCC2	-	-	-	-	-	-	.	.	.	.	.	.
N=C(N)N1CCN(Cc2ccccc2)CC1	-	-	-	-	-	-	.	.	.	.	.	.
O=C(N/N=C\c1c(O)ccc2ccccc12)c1ccc(Cn2cccn2)o1	-	-	12.0	-	-	43.2	-	-	-	-	-	-	RGS4-Gao HTS=56.7
O=c1[nH]cnc2c1oc1ccccc12	-	-	-	-	-	143.1[activator]	-	-	-	-	-	-	RGS4-Gao HTS=116.7
O=C(N/N=C/c1cccn1-c1ccc([N+](=O)[O-])cc1)c1cccnc1	-	?	-	-	.	-	.	.	.	.	.	.
Cc1ccc(NC(=S)N2CCN(C)CC2)c(C)c1	-	-	186[activator]	-	-	-	-	-	-	-	-	-	RGS4-Gao HTS=107
Cc1cc(-n2c(=O)c(C#N)cc3c(=O)n4ccccc4nc32)no1	-	-	-3.0	-	-	-	.	.	.	.	.	.	RGS4-Gao HTS=88.5
N#CCSc1nnc2sc3ccccc3n12	-	-	-	-	-	-	.	.	.	.	.	.
CCN1/C(=C/C(C)=C/c2sc3ccccc3[n+]2CC)Sc2ccccc21	-	-	-	-	-	53	-	-	-	-	-	-	RGS4-Gao HTS=57
O=C(NC(=S)Nc1ccc(N2CCCCC2)cc1)c1ccc2c(c1)OCCO2	-	-	204.0[activator]	-	-	-	-	-	-	-	-	-	RGS4-Gao HTS=106.8
CN(C)C(=O)CSC1c2ccccc2C(=O)N1c1ccccc1 (stereo not drawn)	23	15	-	-	-	9.1	-	-	-	-	-	-
CC1CN(C(=O)COC(=O)c2ccc(N(C)C)cc2)CC(C)O1 (stereo not drawn)	-	-	-	-	-	-	.	.	.	.	.	.
C#CCSc1nnc(-c2ccccc2)c(=O)[nH]1	21	17	10	-	-	13	-	-	-	-	-	-
N#CC(C#N)=C1C=C2C=C(N3CCCCC3)CCC2CC1 (stereo not drawn)	161[activator]	186[activator]	-	84	99	-	-	-	137[activator]	-	-	190[activator]
O=C(Nc1ccc2c(c1)OCO2)N1CCN(c2ccccc2Cl)CC1	-	-	-	-	-	-	.	.	.	.	.	.
Cc1ccc(NC(=S)N2CCOCC2)c(C)c1	-	-	-	-	-	-	.	.	.	.	.	.
CCOC(=O)C1CCCN(c2c(N3CCN(C)CC3)c(=O)c2=O)C1 (stereo not drawn)	-	-	-	-	-	-	.	.	.	.	.	.
O=S(=O)(c1ccccc1)c1ncc(C(F)(F)F)cc1Cl	15.1	11.5	10.3	.	-	14.5	-	-	-	-	-	-
CCOC(=O)/C(C#N)=C/Nc1ccsc1C(=O)OC	-	?	-	-	.	-	.	.	.	.	.	.
CC1CN(C(=O)c2c(Br)cnn2C)CC(C)O1 (stereo not drawn)	-	-	-	-	-	-	.	.	.	.	.	.
COCCCNC(=O)c1ccc2c3c(onc13)-c1ccccc1C2=O	43.4	?	-	-	.	-	-	69.3	64.0	68.1	-	41.8
O=C(O)C1CCCCC1C(=O)Nc1cc(Cl)ccc1Cl (stereo not drawn)	-	49.2	-	-	-	58.9	-	-	-	-	-	-	RGS4-Gao HTS=87.2
